Hit rate of the full screen: of about 53,000 sequences, about 3,700 (7%) were called active.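 The calls were made as follows: active = gene knockdowns whose robust z-score for IL-1 alpha signal is at least 2 or at most -2, so actives lie on both sides; inactive = the rest.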 Only a selection was taken, and actives are over-represented in it overall.
Test: Components of the Cytosolic LPS Sensing Pathway: Gene Identification via Genome-wide siRNA Screen;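 also: robust z of the log signal after scaling to non-targeting control siRNA wells of the plate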
Conditions: RAW264.7 macrophages, IL-1a HTRF, actives lie on both sides, screened at 100 nM (by protocol), cells primed 5 h with Pam3CSK4 first
Method in brief: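 RAW264.7 mouse macrophages reverse-transfected with single siRNAs (100 nM final) for 48h, primed with Pam3CSK4 for 5 hours, then transfected with LipidA for 24 hour. Supernatant IL-1a read by HTRF; values normalized to negative-control median, log-transformed robust z-scores.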

z-score, inactive:
GCCGGAAACUCAAGAUAGCTT against F830208F22Rik -0.74
GUAGUAACCAGAUCUUAUATT against Vmn1r29 0.496
GGAUUUAGCUAAGAGAGGGTT against Zmat3 -0.125
CGAUCGGCGACCUUUUAGATT against Irak3 -0.527
GCUUCUGUAAAUCCCAUAUTT against Olfr26 -0.0814
CCUCAUAUAUCCCUAAUUATT against Camk1g -0.982
GGCCGUUCAUUUCCUCAUCTT against Galr2 -0.359
GGAUUAUGGUCUCAUUGUCTT against Exd2 0.0549
GGAAUAAAGUGUUGUGUCATT against Wfdc15b -0.118
GGUAGAGCGCAAGAAGGCATT against Nol12 1.23
GGUGCUAAAAAUGAGCCUUTT against Urm1 -1.66
GGACAAGUACGGAAAGCCCTT against Hdgfl2 0.196
CGGGCUAUCUGGAACUAUATT against Sesn1 -0.466
CCCUAAGACGAAGGAAAUGTT against Pdrg1 -0.844
GGAAUGAGGUUUGUAGACUTT against Arsg -0.765
GGCCAAAGUCCAUUCAUUCTT against Olfr1120 1.31
GCUAGCCAUGGUUACCCACTT against Slc39a3 -0.818
CCCAAAGCGUGACUGUCAATT against Sema4b -0.623
GGCCAAGCACGAUAAAUACTT against Stub1 -1.08
CGGAAUCUGACUGGUAUCGTT against Banp -1.21
GGAAUGACUUUUGAGACAGTT against Cyp1a1 -0.732
GGUGUGGCUGUUCUGAUGATT against Olfr771 0.322
GCGAGAGAUUCUUUCCCUGTT against Traf6 -1.24
CCACUCAUUGUUCAUGGAATT against Olfr1490 0.798
GCUAGAAGCUUUCUAUUCUTT against Hsph1 1.68
GGUAUUCUUGGAAGGAGGGTT against Prss22 0.153
GGAGAAGAGAAAGAUUCUUTT against Dhx9 0.724
GGCUAUGUUAAUUUGUCCCTT against Hc 0.00272
CGAGCUGGAUCUGUUUAGATT against Nsmce1 0.357
CCAACUUCGAUGCUGAGAGTT against Anxa2 -1.8
GGAUAUCAUCAUGUCUUUCTT against Otop1 1.29
CGUGCAGUGUGCUUCACAATT against Smarcad1 -1.89
CCGGAGUCAGUAUCCAGAATT against Ndufaf4 -0.282
GCCGAGAGAGCCAAUACAATT against Tbc1d16 0.248
GGAGUAUUACCUGGUUAAGTT against Suv39h1 -1.18
GGCUUAUGUCACCAACUUGTT against Pxdc1 -0.533
GCACUAUGACUACAAGAGUTT against Olfr1457 -0.965
GGACAUUAGCCAACACAUCTT against Scp2d1 1.17
GGUAGACACCUUGUUCUUATT against Nap1l3 1.03
CCGUUUACUUCGUCCAAGUTT against Crlf1 -0.134
GGAAAAAAACUUGCUGGAUTT against Ppp3ca -0.681
GCUUGGAAGACAUUGACCCTT against Brsk2 -0.996
GGAUGAACUAUACCAUGGCTT against Tmem132c 1.07
CGUUUUCAGAGAUGUGCGCTT against Cmtm5 -1
GGCUGUCAGAACCAACUACTT against Tshb 0.214
CCUGAACAUGAGUUAAAAGTT against Lmo4 0.156
GCGAUAUCUCAACUUCCCGTT against Fchsd1 0.541
CUUUAUGGGUCGUGGAGGATT against Hnrnpa3 -1.12
CGGUCUAAAUUUCCGGUCATT against Elane -0.205
GGGCAGAAACAAAAGGUUATT against Tmlhe 0.917
GGAGGAAAAGUAGGUUUGCTT against Peli1 -0.531
GCCAACCAUCAGUUUAUACTT against Mboat1 -0.31
GGAACUGCCCAGUUCUUAATT against Ppan 0.424
CGGUAUCUACAUCAUAAACTT against Rpsa 0.172
GGCACCUCUGCUUUUAAAGTT against Mrm2 0.926

z-score, active:
GUACCAGAAGUGAGUUCAGTT against Leap2 -2.97
GGAGGUCUGGAUUAACUGUTT against Cd163l1 2.2
GGUUCGAGUUUCAUACUAUTT against Padi4 2.56
GGUUGGUAGGAUGGACAAGTT against Rab11b 2.45
GGCCAAGAUUAGAUUGCUUTT against Senp2 2.57
GGCUCCAAGGGAUUUGGUUTT against Rbfox1 2.77
GGAUUCGUAAACUUCAGAUTT against Igf2bp3 3.41
GCUUUACUCCAGAUGGAUCTT against Chaf1b 3.23
GGAUUUGAACUCAGAUGUUTT against A430057M04Rik 2.15
GGGCAAACGGAGGAAUGAATT against Slc35g3 2.47
GAACUACCUGGACUUCCACTT against Cox6b1 2.5
GGCAUGAAGUUUGAAGCCATT against Cnnm2 -2.47
GGCAUAGCUGGUCUGAAGATT against Slc3a2 2.06
GGUUUGUGGUGGUAUUUAATT against Man2a2 2.47
